This passage reports activity change, negative = inhibition results from PubChem BioAssay AID1259415 (National Center for Advancing Translational Sciences (NCATS), 2018).

Screen size: about 410,000 compounds; about 18,000 (4.4%) were called active. Another 7% or so got no clear call; they are omitted. What follows is part of a selection rich in actives, with near analogues and random picks from the rest. Unmarked numbers belong to inactive results. Cut-off read from the data, not from the text of the source: active = activity change below about -60%; inconclusive = no clear call, values can overlap the other calls; inactive = above about -39%.
% is set by controls: 0 for no effect and ±100 for the full control effect.

This test is described as follows: qHTS Assay for inhibitors of the human cytomegalovirus (HCMV). Conditions: HFF cells, HCMV-luciferase reporter, 72 h; at 57.5 µM; hits give low values. A digest of the protocol:
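Luciferase read-out from HCMV-luciferase-infected HFFs (MOI 1 PFU/cell) 72 h post infection at 37C; compounds added after 16 h cell attachment; activity normalized between buffer-only basal and Salinomycin (10uM) inhibitor controls.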
(Quantitative high-throughput screening tests each substance at several concentrations.)
With `CCOc1ccc(Nc2nc3c(S(=O)(=O)c4cccc(Cl)c4)nnn3c3ccsc23)cc1`, the activity change, negative = inhibition is 16.8%.

Turning to `Cc1cc(Cl)ccc1NC(=O)Cc1ccc(NC(=O)N2CCCCc3ccccc32)cc1`, the activity change, negative = inhibition is 25.1%.

`CCn1c(=O)c2cc(C(=O)NCCc3ccc(Cl)cc3)sc2c2ccccc21`: the activity change, negative = inhibition is -0.35%.

Regarding `Cc1cccc(-c2nc(SCC(=O)Nc3cc(C)on3)c3c(=O)n(C)c(=O)n(C)c3n2)c1`, the activity change, negative = inhibition was -3.8%.

As for `CCc1ccc(S(=O)(=O)Nc2cc3c(C(=O)OCc4ccccc4)c(C)oc3c3ccccc23)cc1`, the activity change, negative = inhibition was 8.24%.

`O=C(NCc1ccccc1)c1ccc(S(=O)(=O)Nc2cccc(C(F)(F)F)c2)cc1`: the activity change, negative = inhibition was -62% (active).

`CC(C)(C)C(=O)COC(=O)c1cc(S(=O)(=O)N2CCCCC2)ccc1N1CCOCC1`: the activity change, negative = inhibition is -11.9%.

On to `CCc1ccc(C2C(C(=O)Nc3ccccc3)=C(C)Nc3c(C(=O)Nc4ccc(C)cc4)cnn32)cc1` (stereo not drawn), for which the activity change, negative = inhibition is -39.9%.

Regarding `CCC(=O)Nc1cccc(NC(=O)CSc2nnc(-c3ccc(NS(C)(=O)=O)cc3)n2C)c1`, the activity change, negative = inhibition was -2.35%.

On to `O=C(CCc1ccccc1)NCc1ccc2c(c1)CCN2C(=O)c1ccccc1`, for which the activity change, negative = inhibition is -7.19%.

Regarding `Cc1ccc(-c2cnc(NCc3ccc(C(C)C)cc3)n2C)cc1`, the activity change, negative = inhibition was -37.1%.

In the case of `O=C(Nc1ccc2c(c1)OCCO2)c1ccc(Cl)c(S(=O)(=O)N2CCCCC2)c1`, the activity change, negative = inhibition was -72.6% (active).

As to `COc1cc(OC)c(NC(=O)Cc2ccc(-n3c(C)nc4cccnc43)cc2)cc1Cl`, the activity change, negative = inhibition is 0%.

Regarding `CCOC(=O)/C=C/C(=O)OCC(=O)NC(c1ccccc1)c1ccccc1`, the activity change, negative = inhibition was -66.5% (active).

For `NC(=O)C(Cc1ccccc1)NC(=O)C12CC3CC(CC(C3)C1)C2` (stereo not drawn), the activity change, negative = inhibition was 50.8%.

With `CCCCN(CC)CCCNC(=O)c1nn(C)c2c1CSc1ccccc1-2`, the activity change, negative = inhibition was -32.8%.

For `Cc1cccc(-n2ncc(Cl)c(Cl)c2=O)c1`, the activity change, negative = inhibition was -104% (active).

As for `O=C(Nc1ccc2c(c1)OCO2)c1cc(-c2cccc(Cl)c2)on1`, the activity change, negative = inhibition is 11.5%.

`CC1(C(=O)Nc2cccnc2)Cc2c(-c3ccccc3)ccnc2O1` (stereo not drawn): the activity change, negative = inhibition was -18.2%.

Consider `CCC1(C)CC(=O)c2c(ccc3oc(C(=O)Nc4ccc(C(C)=O)cc4)c(C)c23)O1` (stereo not drawn), for which the activity change, negative = inhibition was -8.87%.

Turning to `COc1ccc(C)cc1NC(=O)C(=O)NCCc1sc(-c2cccc(C)c2)nc1C`, the activity change, negative = inhibition is -4.02%.

For the compound `COc1ccc(N2CCN(C(=O)CCSCc3ccccc3F)CC2)cc1`, the activity change, negative = inhibition is -16.4%.

For `CCOc1ccc(S(=O)(=O)NCCC(=O)N2CCCCCCC2)cc1`, the activity change, negative = inhibition was -33.2%.

As for `COc1ccc(CNc2nc(-c3ccc(Cl)cc3)nn2S(=O)(=O)c2ccc(C)cc2)cc1`, the activity change, negative = inhibition is 9.27%.

Take `CCOC(=O)c1sc(/N=C/C2=C(O)CC(C)(C)CC2=O)c(C(=O)OCC)c1C`: the activity change, negative = inhibition is -33.1%.

With `COc1ccc(OCCn2cc(C(=O)C3CCCCC3)c3ccccc32)cc1`, the activity change, negative = inhibition was -16.3%.

For `CSCC[C@H](NC(=O)N1CCn2c1nc1ccccc12)C(=O)NC1CCCCC1`, the activity change, negative = inhibition was -35.1%.

With `CC(C)(C)c1ccc(C(=O)NCc2nnc(SCC(=O)N3CCCc4ccccc43)n2-c2ccccc2)cc1`, the activity change, negative = inhibition was -18.4%.

Take `COC(=O)C1=C(C(=O)OC)[C@@H]2N(C)c3ccccc3[C@@]23C[C@@H](C(=O)OC)N(C(C)=O)C3=N1`: the activity change, negative = inhibition is -27%.

On to `CCOC(=O)CSc1ncc(-c2cccc(Cl)c2)cn1`, for which the activity change, negative = inhibition is 23.7%.

Take `CC(C)NS(=O)(=O)c1ccc(OCC(=O)Nc2ccc3c(c2)OCCO3)cc1`: the activity change, negative = inhibition was -82.2% (active).

As for `Cc1ccc(-c2nc(CS(=O)(=O)CC(=O)NCc3ccccc3Cl)c(C)o2)cc1`, the activity change, negative = inhibition is -14.3%.

Regarding `COC(=O)c1sccc1S(=O)(=O)N(CC(=O)Nc1ccc(C)c(F)c1)c1ccc(C)c(C)c1`, the activity change, negative = inhibition was -9.21%.

On to `CCOC(=O)N/N=C/c1cccnc1`, for which the activity change, negative = inhibition is -60.5% (active).

With `OCC1(Cc2ccccc2C(F)(F)F)CCN(Cc2ccncc2)CC1`, the activity change, negative = inhibition was 71%.

For `Cc1cccc(N2CCN(C(=O)c3cc4c(=O)[nH]c5ccccc5c4n3C)CC2)c1C`, the activity change, negative = inhibition is -65.2% (active).

With `Cc1ccccc1-c1nc2scc(CCNC(=O)C(=O)Nc3ccc(F)cc3F)n2n1`, the activity change, negative = inhibition was 2.08%.

On to `CC(=O)Nc1ccc2nc(SCCOc3cc(C)cc(C)c3)sc2c1`, for which the activity change, negative = inhibition was -35%.

Take `CCN(CC)C(=O)CSc1nnc(C2CCCCC2)o1`: the activity change, negative = inhibition is 18.8%.

Consider `O=C(CSc1nc2nccnc2c(=O)n1Cc1cccs1)Nc1ccccc1F`, for which the activity change, negative = inhibition was -31.3%.

Take `Cc1ccc(C(=O)C[n+]2cc(-c3ccccc3)n3c2CCCCC3)cc1`: the activity change, negative = inhibition is -92.1% (active).

`CCN1CCC(O)(/C=C/c2ccc(C)cc2)C(C(=O)/C=C/c2ccc(C)cc2)C1` (stereo not drawn): the activity change, negative = inhibition was -101% (active).

For `CC1CCN(S(=O)(=O)c2ccc3c(ccn3CCC(=O)NCc3ccc(N(C)C)cc3)c2)CC1`, the activity change, negative = inhibition is 5.8%.

With `O=C(Cc1csc(Nc2nc(=S)[nH]c3ccccc23)n1)NCCCN1CCN(c2cccc(Cl)c2)CC1`, the activity change, negative = inhibition is 2.37%.

For `N#Cc1ccc(C(c2nnnn2CCc2ccccc2)N2CCCCCC2)cc1` (stereo not drawn), the activity change, negative = inhibition was -31.2%.

Take `Cc1ccnc(NC(c2ccc(C(F)(F)F)cc2)c2ccc3cccnc3c2O)c1` (stereo not drawn): the activity change, negative = inhibition is -97.9% (active).

For the compound `COc1ccc(CCNS(=O)(=O)c2cc(-c3cc(C)no3)ccc2C)cc1OC`, the activity change, negative = inhibition is 0%.

`CCOC(=O)c1c(NC(=O)COc2cc(C)ccc2C(C)C)sc(C)c1C`: the activity change, negative = inhibition was 12.8%.

Regarding `COC(=O)[C@@]1(Cc2ccc(F)cc2)[C@H]2c3cc(C(=O)N(C)C)n(CCc4c[nH]c5ccc(OC)cc45)c3C[C@H]2CN1C(=O)c1ccccc1`, the activity change, negative = inhibition is -82.3% (active).

Regarding `Cc1ccc(S(=O)(=O)N2CCC(C(=O)NCCC3=CCCCC3)CC2)cc1C`, the activity change, negative = inhibition is -15.1%.

On to `FC(F)(F)c1cc(Nc2nc3ccccc3c3nncn23)ccc1Cl`, for which the activity change, negative = inhibition was -13.6%.

Consider `COCn1c(C(O)c2ccccc2)cc2ccccc21` (stereo not drawn), for which the activity change, negative = inhibition is 3.56%.

As to `CN(C)S(=O)(=O)c1cc(C(=O)N2CCC(C(=O)O)(c3ccccc3)CC2)ccc1Cl`, the activity change, negative = inhibition is 14.8%.

`COc1ccccc1OC(C)C(=O)Nc1ccc(S(=O)(=O)Nc2nccs2)cc1` (stereo not drawn): the activity change, negative = inhibition was -71.4% (active).

Take `O=C(c1ccc2c(c1)N(Cc1ccccc1F)C(=O)c1ccccc1S2(=O)=O)N1CCOCC1`: the activity change, negative = inhibition was 5.01%.

Consider `CSc1ncccc1C(=O)NCC(c1ccco1)N1CCCCC1` (stereo not drawn), for which the activity change, negative = inhibition is -4.3%.

Consider `CCOc1ccccc1N(C)C(=O)c1cc2c(s1)-c1ccccc1OC2`, for which the activity change, negative = inhibition was 2.75%.

With `CCc1ccc(OCC(=O)N2CCN(CC(=O)Nc3ccccc3Cl)CC2)cc1`, the activity change, negative = inhibition is 11.8%.
